Assay results as given in ChEMBL document CHEMBL3988442, “University of Dundee, Small-Polar-MMV Screening Library” (2021).
About 13,000 (27%) of roughly 48,000 compounds showed an effect of 50% or more. The list shows a part of the results.

Tested on: Wolbachia pipientis
Assay: Anti-Wolbachia Cell-Based Screen
Assay type: functional
Set-up: scale not given: in the data most compounds retested in dose-response had high values
Settings: 5 µM

SMILES	Percent Effect
CC(C)CC(=O)N1CC(=O)c2sc(Nc3ccc(F)cc3F)nc2C1	102.3%
Cc1cc(C(=O)N2C[C@@H](C(=O)O)[C@H](c3ccccc3C)C2)c(C)o1	-7.74%
CCc1oc(C(=O)NC(C)c2ncn[nH]2)cc1CN1CCCC1 (stereo unspecified)	82.75%
Cc1cc(-n2cnnn2)n2ncnc2n1	118.9%
OCc1ccncc1NCc1cnc(-c2ccccn2)s1	-4.749%
COc1ccc(N(c2ccc(OC)cc2)c2ccc(C(=O)O)s2)cc1	99.84%
CSc1[nH]nc(NC(=O)c2ccccc2)c1C#N	100.8%
Cc1cc(C)nc(N2CCC(OCCN3CCCCC3)C2)n1 (stereo unspecified)	5.961%
Cc1nn(C)c2c(NCCCn3cccn3)ncnc12	1.711%
Cn1cnnc1C1CCN(C(=O)CCCOc2ccccc2F)CC1	-1.592%
Cc1nn(C)cc1CN1CCCn2nc(CNC(=O)C3CCC3)cc2C1	-11.1%
O=C1CC2(CCN(c3nncs3)C2)CN1c1ccc2c(c1)OCCO2 (stereo unspecified)	105.6%
Cc1ccc(C(=O)NCCCNS(C)(=O)=O)cc1C	117.8%
CCO[C@@H]1CC[C@H]2[C@H]1OCCN2C(=O)c1ccc(C)o1	0.08907%
CN(Cc1ccccn1)CC1CCCN1c1cccnn1 (stereo unspecified)	130%
O=C(CC1CC1)N1Cc2nccn2CC(COc2cccnc2)C1 (stereo unspecified)	106%
CN(C)C(=O)CN1CCOCC2(CCN(CC3CCOCC3)CC2)C1.O=C(O)C(F)(F)F.O=C(O)C(F)(F)F	8.025%
CSc1ncccc1C(=O)N(CCO)Cc1ccccc1	110.2%
COc1ccc(C(=O)N2C[C@H]3CC[C@@H]2CN(C)C3)cc1Cl	-11.94%
COc1ccccc1C1(CNc2cn[nH]c(=O)c2Cl)CCOCC1	-1.761%
O=C(O)C(F)(F)F.c1cnc(NCc2nnn3c2CN(CC2CC2)CCC3)nc1	97.82%
C=Cc1cccc(CN2C[C@@H](CN(C)CC)[C@@H](CO)C2)c1	-5.546%

SMILES	Percent Effect
CCOCCN(CCOCC)c1nc(C)nc2sccc12	-8.835%
CN(C)C(C(=O)N1CCCN(C(=O)C2CCC2)CC1)c1ccccc1F (stereo unspecified)	-11.1%
CC(C)(N)c1cn([C@@H]2c3ccccc3C3(CCNCC3)[C@H]2O)nn1	-37.53%
c1cnc2[nH]c(C3CCCC3)c(CN3CCOCC3)c2c1	96.59%
Cc1[nH]ccc1C(=O)N1CCC2(CC1)c1nc[nH]c1CCN2CC(C)C	14.8%
CN(C)C(=O)c1n[nH]c2c1CN(Cc1ccccn1)CC2.O=C(O)C(F)(F)F	-21.72%
CN1CC2(CCN(C(=O)C3CCC3)CC2)COc2ccccc2S1(=O)=O	97.81%
CC(Nc1ccn(Cc2ccccn2)n1)C(=O)NC(C)(C)C (stereo unspecified)	22.79%
NC(=O)c1ccc(C(=O)N2CCCC(n3ccnc3)C2)s1 (stereo unspecified)	109.7%
COc1ccc(Br)c(C(=O)N2CCC(c3n[nH]c(C4CC4)n3)CC2)c1	9.985%
Cc1ccoc1C(=O)N1CCCN(Cc2cnn(C)c2)CC1	85.33%
Cc1cc(NC(=O)Cn2ccc(-c3ccc4c(c3)OCO4)n2)n(C)n1	140.3%
CC(C)(C)c1cc(=O)n2c(n1)SCC(C(=O)NCc1cccs1)C2 (stereo unspecified)	98.61%
Cc1nc(C)c(C(=O)N2CCCN(Cc3cnn(C)c3)CC2)s1	16.21%
CCOC(C)C(=O)Nc1ccc2c(ccn2CC)c1 (stereo unspecified)	-6.658%
Cc1ccc(NC2(C(=O)NCc3c(C)n[nH]c3C)CCCC2)cc1	1.889%
CCCNC(=O)CNc1cc(C(=O)NCC(F)(F)F)cc(F)c1C	-0.1534%
O=C(c1ccc[nH]1)N(Cc1ccc(O)cc1)CC1CC1	-7.123%
O=C(c1cccnc1Oc1ccc(Cl)cc1)N1CC[C@@H](O)C1	158.3%
CCc1nnc(CN2CCN(C(=O)c3ccccn3)CC2)o1	-6.012%
CC(=O)c1ccc(-c2cnn(CC(=O)Nc3ccnn3C)c2)nc1	-6.817%
COc1ccc(C(C(=O)O)N2CCC(O)(c3cccnc3)CC2)cc1F (stereo unspecified)	-17.65%

SMILES	Percent Effect
CCS(=O)(=O)N1CCC(CSc2ccccc2)C1 (stereo unspecified)	-7.795%
CC(C)N1CCC(c2ccnc3c(C(=O)N4CCCC4)ncn23)CC1	-18.47%
COc1cc(OC)cc(-c2cccc3c2OC(CN)C3)c1 (stereo unspecified)	2.272%
COC(=O)[C@@H]1Cc2ncn(C)c2CN1S(=O)(=O)c1ccc(OC)cc1	2.654%
c1coc(-c2nc(CNC3CCC4(CCNCC4)CC3)no2)c1	99.09%
CS(=O)(=O)N1CCC2(CC1)CC(NCc1ccco1)c1ccccc12.O=C(O)C(F)(F)F (stereo unspecified)	91.69%
CC(NC(=O)c1ccc2c(c1)COC2)c1cccc(N2CCOC2=O)c1 (stereo unspecified)	-4.788%
Cn1cc(N2C[C@@H]3CN(S(=O)(=O)C4CC4)C[C@@H]3C2=O)cn1	-1.09%
CCn1cnnc1CNc1nc(C)nc2scc(CC(C)C)c12	122.4%
O=S(=O)(NCC1CCN(c2cnccn2)CC1)c1ccc(F)c(Cl)c1	114.1%
CCS(=O)(=O)c1ncc(CN2CCOCC2)n1CCCc1ccccc1	6.125%
CCN(C(=O)COC)C(c1cccnc1)c1cc(C)cc(C)c1 (stereo unspecified)	20.72%
O=C(Nc1nnc(N2CCCCC2)[nH]1)c1cccs1	3.867%
CCNc1ncc(C(=O)NCCc2ccc(C)c(C)c2)cn1	-6.077%
CN(C)CC(C)(C)CN1CCC(c2ccnc(-c3cccc(O)c3)c2)C1 (stereo unspecified)	-7.648%
NC(=O)C1CN(c2ccc3c(Cl)ccnc3c2F)CCO1 (stereo unspecified)	-12.11%
CC(C)(NC(=O)NCc1cccc(Br)c1)C(=O)O	23.95%
O=C(c1cscn1)N1C[C@@H]2[C@@H](C1)OCC(=O)N2CC1CCCC1	-7.986%
CN(Cc1ccco1)[C@@H]1CN(Cc2nccn2C)[C@@H]2CCCO[C@H]12.O=C(O)C(F)(F)F.O=C(O)C(F)(F)F.O=C(O)C(F)(F)F	-0.8776%
CN(C)C(=O)c1nc(CN2CC(c3ccccc3)CC2=O)no1 (stereo unspecified)	7.307%
CCCOc1cccc(NS(=O)(=O)c2cc(C(=O)O)cs2)c1	12.59%
O=C(NCc1nc[nH]n1)c1cc(COc2ccccc2F)[nH]n1	-17.12%

SMILES	Percent Effect
Cc1nn(C)c(C)c1C(C)NC(=O)c1cc(CN2CCC(O)CC2)on1 (stereo unspecified)	-4.084%
N#CCCN(CC1CCOC1)S(=O)(=O)c1cccc(Cl)c1 (stereo unspecified)	-9.345%
CCc1c(C)nn(CCN2CC3(CCOC3)CCC2=O)c1C (stereo unspecified)	-12.78%
CNC(=O)C1(CCCc2ccccn2)CCN1Cc1coc(C)n1 (stereo unspecified)	87.23%
Cn1nc(C2CCCN(C(=O)Cc3ccsc3)C2)c2nccnc21 (stereo unspecified)	-16.9%
CN1CCCC1c1ccc(C(=O)Nc2c3c(nn2C)CCC3)s1 (stereo unspecified)	105.6%
CC(=O)N(C)c1nc(CN2CCOC(Cn3cccn3)C2)cs1 (stereo unspecified)	-26.66%
CC(C)Cc1cc(CNC(=O)c2ccccc2C2CCNC2)no1 (stereo unspecified)	0.6659%
CN(Cc1cc(Br)cn1C)C(=O)c1cscn1	4.085%
COCCN(Cc1ccc(F)cc1Cl)C(=O)c1cc[n+]([O-])cc1	-5.927%
CC(C(=O)NCCCn1ccnc1)n1cc(Br)cn1 (stereo unspecified)	2.347%
C/C=C(\C)CN1C[C@H](c2cccc(OC)c2)[C@@H](N)C1	1.044%
O=C(CCOc1ccc(Cl)cc1)NCCCn1cccn1	101.2%
CC(C)(C)NC(=O)c1ccccc1NC(=O)c1ccncc1	2.582%
Cc1c(NCc2cccc(C#N)c2)cccc1S(=O)(=O)NC1CC1	-25.48%
COc1ccccc1OC1(C(=O)O)CCN(c2cc(C)nc(C)c2)CC1	-31.32%
CC(C)c1nncn1CCNC(=O)c1c(O)cc(F)cc1F	158.6%
O=C(c1cnc(-c2cccs2)s1)N1CCCC(n2ccnc2)C1 (stereo unspecified)	98.86%
CC(C)n1cnnc1CN1C(=O)CCc2ccccc21	-28.4%
O=C1OC2(CCNCC2)CN1CC(=O)N1CCCC1c1nccs1 (stereo unspecified)	1.843%
COC(=O)c1ccc(CNC2CC(=O)N(Cc3cccc(F)c3)C2)cc1 (stereo unspecified)	2.767%
Cc1ccc(C(=O)NCCNCC2CNc3ccnn3C2)cc1F (stereo unspecified)	-3.46%

SMILES	Percent Effect
O=C(NC1CC2(CCN(CCO)CC2)c2ccccc21)c1ccno1.O=C(O)C(F)(F)F (stereo unspecified)	-3.484%
CCOCCCC(=O)NCC(c1ccccc1)N1CCc2sccc2C1 (stereo unspecified)	0.7933%
CC(C)c1nc(C2CCCN2CCN2CCCCC2)no1 (stereo unspecified)	99.79%
Cn1cncc1C(=O)N1CCCC(c2ccn[nH]2)C1 (stereo unspecified)	108.7%
Cn1ccnc1CN(CCO)C(=O)c1cc2ccccc2o1	4.663%
CCOCc1cccc(NC(=O)C2COCCO2)c1 (stereo unspecified)	8.112%
Cc1n[nH]c(C)c1CCC(=O)N1CCc2c(nc[nH]c2=O)C1	106.7%
NC(=O)CN1CCC(c2csc(Nc3cnccn3)n2)CC1	117.3%
O=C(c1ccoc1)N1CCCN(C(=O)c2ccc(C3CCCN3)s2)CC1 (stereo unspecified)	16.47%
c1cnnc(N2CCCC2CNCc2nnc(C3CC3)o2)c1 (stereo unspecified)	-1.218%
CCOc1ccccc1C(N)CC(C)C (stereo unspecified)	-6.989%
COc1ccc(C(=O)N2C[C@@H](C(=O)O)[C@H](c3ccccc3)C2)c(C)c1	-5.118%
O=C(CN1CCOC(Cn2cncn2)C1)NC(C1CC1)C1CC1 (stereo unspecified)	-5.3%
CC(Cn1cccn1)NCc1nc(-c2ccc3c(c2)OCO3)no1 (stereo unspecified)	-6.149%
Fc1cccc(-c2c[nH]c([C@@H]3COCCN3C3CCOCC3)n2)c1	5.513%
Cc1csc(CNc2ccc(-c3nc(C4CC4)no3)cn2)n1	8.683%
CC(=O)Nc1nc(CN2CCOC(Cn3cccn3)C2)cs1 (stereo unspecified)	107.9%
O=S(=O)(N1CCCCC1)N1CCC(Oc2cnccn2)CC1	106.7%
